Source: PubChem BioAssay (Broad Institute)
PvdQ acylase – P. aeruginosa PvdQ acylase inhibition | purified PvdQ acylase, fluorescence plate reader | inhibition, % at 10 µM | 340,000 compounds, 0.063% hits | AID 488965; in the data active means inhibition above about 30%, passing the limit was not always enough; inconclusive means no clear call, values can overlap the other calls;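 further: 0% = vehicle neutral wells and 100% = reference inhibitor wells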
ERp5 inh – blocks human ERp5 reductase activity on insulin; Q15084; ERp5 insulin aggregation, absorbance 650 nm, 90 min; inhibition, % at 9.99 µM; 350,000 compounds, 0.05% hits; AID 651711;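 active means mean replicate inhibition above about 25%, with every replicate also reaching it, limit read from the data, passing the limit was not always enough; inconclusive means only one of those two criteria met; inactive means neither criterion met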
AI-2 QS mod – Vibrio harveyi AI-2 quorum sensing modulation; 300,000 compounds, 0.4% hits; AID 2094; activity change, % at 7.5 µM; Vibrio harveyi JMH597 AI-2 luminescence/OD600 ratio, 9 h; hits give low values; strain lacks LuxN and CqsS sensors; 0 = neutral-control median; in the data active means activity change below about -75%, passing the limit was not always enough; inconclusive means no clear call, values can overlap the other calls;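 further: luminescence divided by OD600 gain over 9 h not by final OD600 alone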
Vif imaging – blocks HIV Vif function; 340,000 compounds, 0.35% hits; HEK293T cells, Vif self-association by quenched fluorescence, imaging, 24 h; inhibition, % at 7.49 µM; in the data active means inhibition above about 50%, passing the limit was not always enough; inconclusive means no clear call, values can overlap the other calls; inactive means below about 31%
PDI turbidity – blocks human protein disulfide isomerase activity. P07237. PDI insulin aggregation turbidity, A650, 90 min. inhibition, % at 10 µM. 350,000 compounds, 0.052% hits;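 active means mean inhibition across replicates of 30% or more, whatever share of single replicates reach that level; inconclusive means mean inhibition below 30% while every single replicate reaches 30%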
Target sequence (P07237 whole entry, looked up): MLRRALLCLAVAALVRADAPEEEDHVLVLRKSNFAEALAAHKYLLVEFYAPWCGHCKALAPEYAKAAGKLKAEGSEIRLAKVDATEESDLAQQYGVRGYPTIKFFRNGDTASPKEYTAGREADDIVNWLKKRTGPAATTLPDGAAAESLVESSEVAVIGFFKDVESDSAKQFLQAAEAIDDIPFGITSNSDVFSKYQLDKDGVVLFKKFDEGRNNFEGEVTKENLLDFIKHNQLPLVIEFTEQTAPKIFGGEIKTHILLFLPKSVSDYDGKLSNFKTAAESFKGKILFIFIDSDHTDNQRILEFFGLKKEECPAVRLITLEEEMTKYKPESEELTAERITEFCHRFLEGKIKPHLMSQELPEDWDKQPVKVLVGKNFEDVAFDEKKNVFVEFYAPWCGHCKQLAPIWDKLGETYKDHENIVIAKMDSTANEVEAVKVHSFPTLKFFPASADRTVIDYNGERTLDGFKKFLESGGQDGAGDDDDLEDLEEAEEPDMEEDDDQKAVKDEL
Active calls of the source: *. An excerpt weighted towards active compounds, which were near 0.64% of everything screened.

Screening CCSc1nnc(NC(=O)c2cccs2)s1 returned PvdQ acylase -2.3, AI-2 QS mod 56.0, Vif imaging -1.8 and PDI turbidity 3.1.
Screening C[C@H]1CN([C@@H](C)CO)C(=O)c2cccc(NC(=O)c3nc4ccccc4s3)c2O[C@@H]1CN(C)C(=O)Nc1ccc(C(F)(F)F)cc1 returned ERp5 inh 26.6*.
For COc1cc([N+](=O)[O-])ccc1NC(=O)COC(=O)C=C(C)C the results were PvdQ acylase 2.3, ERp5 inh 6.6, AI-2 QS mod -22.6, Vif imaging -0.7 and PDI turbidity -6.0.
Screening O=C(CCCN1C(=O)c2cccnc2C1=O)Nc1ccc(Br)cc1 returned PvdQ acylase 14.2, ERp5 inh -1.3, AI-2 QS mod 20.9, Vif imaging 59.2* and PDI turbidity 4.2.
COc1cccc(/C=N/NC(=O)CNC(=O)c2cccs2)c1O was read as PvdQ acylase 0.5, ERp5 inh 0.8, AI-2 QS mod 24.9, Vif imaging -7.6 and PDI turbidity 0.3.
CCCCCCc1cc2cc(-c3nnc(-c4ccccc4OC)o3)c(=O)oc2cc1O was read as PvdQ acylase -35.4, AI-2 QS mod -10.1, Vif imaging 69.9* and PDI turbidity -2.4.
Screening C[C@@H]1CN([C@@H](C)CO)C(=O)c2cccc(NS(=O)(=O)c3ccc(F)cc3)c2O[C@H]1CN(C)S(=O)(=O)c1ccccc1 returned ERp5 inh 46.2*.
Screening O=C(OCc1cc(Cl)ccc1OC(F)F)c1ccc([N+](=O)[O-])o1 returned AI-2 QS mod -99.2*.
For C[C@@H]1CN([C@H](C)CO)C(=O)Cc2cc(NC(=O)Nc3ccccc3)ccc2O[C@@H]1CN(C)Cc1ccc(C(=O)O)cc1 the results were ERp5 inh 2.4.
O=C(c1ccncc1)N1CC(=O)N2[C@H](CO)[C@H](c3ccc(-c4ccccc4F)cc3)[C@H]2C1 was read as ERp5 inh 3.7.
Screening C/C=C/c1ccc2c(c1)O[C@H](CN(C)S(C)(=O)=O)[C@H](C)CN([C@@H](C)CO)S2(=O)=O returned ERp5 inh 7.7.
For COc1ccc(-c2cc3nc(CCl)[nH]c(=O)c3s2)cc1 the results were PvdQ acylase -9.1, ERp5 inh 0.0, AI-2 QS mod 12.9, Vif imaging 16.5 and PDI turbidity 39.4*.
`O=C1C2C(C(=O)N1CCc1ccccc1)C1C=CC2C12CC2` (stereo not given) gave PvdQ acylase 2.5, ERp5 inh -4.8, AI-2 QS mod 1.7, Vif imaging 17.4 and PDI turbidity 1.0.
For CCOC(=O)Oc1c(OC)cc(C(=O)O[C@@H]2C[C@@H]3CN4CCc5c([nH]c6cc(OC)ccc56)[C@H]4C[C@@H]3[C@H](C(=O)OC)[C@H]2OC)cc1OC the results were PvdQ acylase 1.5, ERp5 inh inconclusive, Vif imaging 9.3 and PDI turbidity 34.5*.
COc1ccc(-c2nnn(CC(=O)N(Cc3ccco3)C(C(=O)NCC3CCCO3)c3ccco3)n2)cc1 (stereo not given) was read as PvdQ acylase -14.3, ERp5 inh 0.8, AI-2 QS mod 9.3, Vif imaging 4.2 and PDI turbidity -3.0.
O=C(COC(=O)Cc1ccccc1F)Nc1ccc(SC(F)F)cc1 was read as PvdQ acylase -14.5, ERp5 inh 2.1, AI-2 QS mod -19.9, Vif imaging 1.7 and PDI turbidity -4.2.
Screening COc1ccccc1CN1[C@@H](CO)[C@@H]2c3ccccc3N(C(=O)C3CCCCC3)C[C@@H]21 returned ERp5 inh 2.9.
For COc1ccc(CN2CCC(C(=O)NC(C)c3cccc4ccccc34)CC2)cc1 (stereo not given) the results were PDI turbidity -6.6.
OC(CN1CCOCC1)Cn1c(-c2cccc(Cl)c2)nc2ccccc21 (stereo not given) was read as PvdQ acylase 31.9*, AI-2 QS mod 9.3, Vif imaging -14.7 and PDI turbidity 1.5.
For COCC(=O)Nc1ccc2c(c1)[C@H]1C[C@@H](CC(=O)NCc3ccncc3)O[C@@H](CO)[C@H]1O2 the results were ERp5 inh -32.7.
`CC(=O)N1CCN(c2ccc(NC(=O)c3ccc([N+](=O)[O-])o3)cc2Cl)CC1` gave PvdQ acylase -14.4, ERp5 inh 0.2, AI-2 QS mod 58.3, Vif imaging 57.4* and PDI turbidity -6.7.
